Results on 30 compounds are retold here after ChEMBL document CHEMBL3988442, “University of Dundee, Small-Polar-MMV Screening Library” (2021).

This assay deals with T1, Methionyl-tRNA synthetase, putative (Leishmania donovani (strain BPK282A1)) (UniProt E9BF75).
T1 sequence (whole entry): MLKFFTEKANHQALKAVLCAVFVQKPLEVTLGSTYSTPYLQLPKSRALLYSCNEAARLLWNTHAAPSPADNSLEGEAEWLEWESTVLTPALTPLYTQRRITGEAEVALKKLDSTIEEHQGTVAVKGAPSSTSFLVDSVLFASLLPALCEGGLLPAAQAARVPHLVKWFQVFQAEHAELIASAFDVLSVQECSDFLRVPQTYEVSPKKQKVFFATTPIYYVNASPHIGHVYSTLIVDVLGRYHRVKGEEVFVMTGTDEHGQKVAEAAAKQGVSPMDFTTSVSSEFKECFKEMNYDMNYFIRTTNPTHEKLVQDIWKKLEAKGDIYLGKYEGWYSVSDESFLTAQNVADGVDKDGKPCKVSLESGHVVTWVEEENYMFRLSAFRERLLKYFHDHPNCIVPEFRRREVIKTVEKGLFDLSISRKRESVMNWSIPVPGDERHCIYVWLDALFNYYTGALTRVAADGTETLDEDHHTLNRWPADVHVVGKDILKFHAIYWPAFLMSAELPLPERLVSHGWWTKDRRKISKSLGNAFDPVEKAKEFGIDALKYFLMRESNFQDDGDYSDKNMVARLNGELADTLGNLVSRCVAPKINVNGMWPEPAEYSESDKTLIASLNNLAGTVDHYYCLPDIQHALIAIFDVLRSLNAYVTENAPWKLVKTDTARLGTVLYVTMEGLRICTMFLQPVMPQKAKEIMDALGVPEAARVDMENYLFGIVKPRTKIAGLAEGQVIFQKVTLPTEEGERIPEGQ
Nature of the assay: Leishmania donovani Methionine tRNA synthetase (LdMetRS):v7. Dose response assay. In kind it is functional. Further details: conc 80 nM, time 150 minutes.

Consider `CN(CC1CC1)c1ccc2ccc(C(=O)NC3CCCCC3)cn12`, for which the PXC50 reads like this: (BOTTOM 1.124026448, HILLSLOPE 1.465093934, MAX_EFFECT 59.86394558, TOP 70.1166241) 4.49; (BOTTOM 5.503846383, HILLSLOPE 1.186903167, MAX_EFFECT 58.31775701, TOP 100.0) 4.05.
Consider `Cc1nc(N2CCN(c3ncccn3)CC2)c2c3c(sc2n1)CCCC3`, for which the PXC50 was less than 4 (MAX_EFFECT 19.78609626) and less than 4 (MAX_EFFECT 20.21857923).
As for `CCc1nc(N2CCN(c3ncccn3)CC2)c2cc(CC)sc2n1`, the PXC50 by setting is: (MAX_EFFECT 23.46666667) less than 4; (MAX_EFFECT 25.3968254) less than 4.
With `COCCNC(=O)c1ccc2ccc(N3CCN(CC4CC4)CC3)n2c1`, the PXC50 is, setting by setting: (BOTTOM 5.874206897, HILLSLOPE 1.640597442, MAX_EFFECT 51.96261682, TOP 70.05301325) 4.26; (MAX_EFFECT 46.71201814) less than 4.
Turning to `O=C(c1c[nH]cn1)N1CCC(F)(F)C2(CCN(c3ccccn3)C2)C1` (stereo not given), the PXC50 runs as follows: (MAX_EFFECT 10.79812207) less than 4; (MAX_EFFECT 12.40740741) less than 4.
Take `N[C@H](COc1cccc(F)c1Oc1ccc(Cl)cc1)Cc1ccccc1`: the PXC50 stood at 4.22 (BOTTOM 1.014480123, HILLSLOPE 1.236846962, MAX_EFFECT 63.97515528, TOP 100.0) and 4.22 (BOTTOM 4.768215501, HILLSLOPE 2.241755438, MAX_EFFECT 75.26652452, TOP 100.0).
As to `Cn1cc(CN2CCC(F)(F)C3(CCN(c4ncc(F)cn4)C3)C2)cn1` (stereo not given), the PXC50 is, setting by setting: (MAX_EFFECT 3.286384977) less than 4; (MAX_EFFECT 5.740740741) less than 4.
In the case of `Nc1noc2ccc(-c3cnc4ccc(NCCN5CCC(F)(F)CC5)nn34)cc12`, the PXC50 runs as follows: (MAX_EFFECT 10.96491228) less than 4; (MAX_EFFECT 13.23155216) less than 4.
As to `Cc1nc(NCCCNS(C)(=O)=O)c2c3c(sc2n1)CCC3`, the PXC50 (MAX_EFFECT 6.914893617) is less than 4 and the PXC50 (MAX_EFFECT 9.844559585) is less than 4.
Regarding `Cc1ccc(-c2ncc(CNc3cnccc3CO)s2)o1`, the PXC50 runs as follows: (MAX_EFFECT 7.511737089) less than 4; (MAX_EFFECT 8.703703704) less than 4.
Regarding `O=c1cc(NCCCNC2CCOc3c(I)cc(Cl)cc32)[nH]c2ccccc12` (stereo not given), the PXC50 reads like this: (BOTTOM 0.0, HILLSLOPE 1.492515979, MAX_EFFECT 100.0, TOP 105.2364851) 5.24; (BOTTOM 6.728264836, HILLSLOPE 2.160741468, MAX_EFFECT 100.4651163, TOP 100.3878671) 5.22.
Consider `Nc1nc(-c2cccs2)cc(C(F)(F)F)n1`, for which the PXC50 is less than 4 (MAX_EFFECT 6.382978723) and less than 4 (MAX_EFFECT 7.772020725).
Turning to `CS(=O)(=O)N1CCN(c2ccc3ccc(C(=O)NCCc4ccccc4)cn23)CC1`, the PXC50 reads like this: (BOTTOM 2.353808238, HILLSLOPE 2.745183605, MAX_EFFECT 51.67464115, TOP 50.17202443) 5.02; (BOTTOM 6.057044372, HILLSLOPE 2.135645997, MAX_EFFECT 57.03839122, TOP 56.72145826) 4.82.
For `CCc1nc(NCCCN(C)C)c2c3c(sc2n1)CCC3`, the PXC50 was less than 4 (MAX_EFFECT 11.05527638) and less than 4 (MAX_EFFECT 11.54791155).
For `CCc1nc(NCCO)c2c3c(sc2n1)CCC3`, the PXC50 runs as follows: (MAX_EFFECT 3.274559194) less than 4; (MAX_EFFECT 5.852417303) less than 4.
On to `Cc1sc2nc(CN(C)Cc3ccc(C(F)(F)F)cc3)nc(N)c2c1C`, for which the PXC50 is, setting by setting: (MAX_EFFECT 10.05291005) less than 4; (MAX_EFFECT 12.8) less than 4.
In turn, `CCN1c2ccc(-c3cncn3CCCn3ccnc3C)cc2CC1C` (stereo not given) registered a PXC50 (MAX_EFFECT 36.73469388) of less than 4 and a PXC50 (MAX_EFFECT 44.48598131) of less than 4.
For the compound `CS(=O)(=O)N1CCN(c2ccc3ccc(C(=O)NCCN4CCc5ccccc5C4)cn23)CC1`, the PXC50 is, setting by setting: (BOTTOM 9.287524867, HILLSLOPE 2.626114762, MAX_EFFECT 78.976234, TOP 76.44379257) 4.95; (BOTTOM -0.296501823, HILLSLOPE 1.63582329, MAX_EFFECT 73.68421053, TOP 78.31707036) 5.09.
`Fc1cccc(OCc2cnc[nH]2)c1Oc1ccc(Cl)cc1`: the PXC50 runs as follows: (MAX_EFFECT 12.57995736) less than 4; (MAX_EFFECT 14.69979296) less than 4.
With `Cc1nc(N2CCC(N3CCSCC3)CC2)c2ccsc2n1`, the PXC50 was less than 4 (MAX_EFFECT 8.29015544) and less than 4 (MAX_EFFECT 9.042553191).
In turn, `COCCNc1nc(-c2ccccn2)nc2sc3c(c12)CCCC3` showed a PXC50 (BOTTOM 1.822787583, HILLSLOPE 1.291311311, MAX_EFFECT 71.49122807, TOP 102.6012048) of 4.27 and a PXC50 (BOTTOM -5.083400143, HILLSLOPE 1.043102409, MAX_EFFECT 66.66666667, TOP 106.555572) of 4.25.
Turning to `CCOC(=O)N1CCN(c2nc(C)nc3scc(-c4cccs4)c23)CC1`, the PXC50 (MAX_EFFECT 28.24427481) was less than 4 and the PXC50 (MAX_EFFECT 28.46347607) was less than 4.
On to `CS(=O)(=O)N1CCN(c2ccc3ccc(C(=O)NC4CCCC4)cn23)CC1`, for which the PXC50 reads like this: (BOTTOM 3.919126037, HILLSLOPE 1.949141012, MAX_EFFECT 63.17460317, TOP 66.86118232) 4.76; (BOTTOM 4.67001684, HILLSLOPE 2.010919918, MAX_EFFECT 67.58893281, TOP 64.90205504) 5.
For `O=C(c1cc[nH]n1)N1CCC(F)(F)C2(CCN(c3ccccn3)C2)C1` (stereo not given), the PXC50 is less than 4 (MAX_EFFECT 8.450704225) and less than 4 (MAX_EFFECT 10.92592593).
`Nc1noc2ccc(-c3cnc4ccc(NCC5CCCO5)nn34)cc12` (stereo not given): the PXC50 was less than 4 (MAX_EFFECT 19.33842239) and less than 4 (MAX_EFFECT 25.0).
Turning to `CC(C)(C)c1nc(NCCO)c2c3c(sc2n1)CCCC3`, the PXC50 reads like this: (MAX_EFFECT 6.632653061) less than 4; (MAX_EFFECT 7.323232323) less than 4.
As for `CCC(=O)N1CCC(c2ncc3c(n2)CCNC3)CC1`, the PXC50 runs as follows: (MAX_EFFECT 1.814058957) less than 4; (MAX_EFFECT 14.20560748) less than 4.
Take `CS(=O)(=O)N1CCN(c2ccc3ccc(C(=O)NCc4ccccc4)cn23)CC1`: the PXC50 runs as follows: (BOTTOM 9.61795032, HILLSLOPE 2.1052237, MAX_EFFECT 58.50091408, TOP 60.20064035) 4.73; (BOTTOM -0.0629, HILLSLOPE 2.117070317, MAX_EFFECT 53.11004785, TOP 51.4182088) 5.1.
As to `Cc1cc(C)n(-c2nc(NCC(C)(C)O)c3c4c(sc3n2)CCCC4)n1`, the PXC50 is less than 4 (MAX_EFFECT 11.97916667) and less than 4 (MAX_EFFECT 40.35087719).
With `CC(C)(C)OC(=O)N1CCN(c2ccc3ccc(C(=O)NC4CCCC4)cn23)CC1`, the PXC50 runs as follows: (MAX_EFFECT 20.86513995) less than 4; (MAX_EFFECT 27.19298246) less than 4.
